# Laboratory results reported in PubChem BioAssay (NCI).
# The panel holds about 83,000 compounds, 20% with a hit somewhere; the sample as a whole holds those more often.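 A percent growth of 40 corresponds to 60% growth inhibition; 0 means no net growth; -100 means all cells died. Active threshold: below 10.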 Unmarked numbers belong to inactive results. The source made the active and inactive calls.
# System: OVCAR-4 ovarian
# Assay: NCI-60 one-dose screen, 48 h (100 = growth as untreated, 0 = no growth, -100 = all killed)
# Details: 10 µM unless noted
# Procedure: Growth inhibition of the OVCAR-4 human tumor cell line is measured as a screen for anti-cancer activity. Cells are grown in 96 well plates and exposed to the test compound for 48 hours. Compounds are tested at a single concentration, which is 10^-5 M for most compounds. The reported endpoint is percent growth (GI% or GIPRCNT), where numbers from 0 - 100% represent growth inhibition, and numbers from -100% - 0 represent cell death. For example, a value of 40 represents 60% growth inhibition. A value of 0 means no net growth occurred over the course of the experiment. A value of -40 indicates 40% of cells at the beginning of the experiment died by the end of the experiment. A value of -100 means all cells are dead at the end of the experiment.
# NCI-60 Human Tumor Cell Lines Screen was performed using the standard one-dose NCI protocol, which is described in more detail at https://dtp.cancer.gov/discovery_development/nci-60/default.htm.
# Compounds with GIPRCNT values below 10 were considered active. Activity score was based on GIPRCNT using the following formula: […]
# Score is 0 for GIPRCNT values of 100 or above, 50 for GIPRCNT values of 0, and 100 for GIPRCNT values of -100.
row,SMILES,growth
1,COc1ccc(C(=O)c2cc3c(N)c(C(=O)Nc4cccc(Cl)c4)sc3nc2C)cc1,49.5%
2,O=c1[nH]c(=O)[nH]c(=S)[nH]1,109%
3,O=S(=O)(O)c1cc(O)c2c(N=Nc3ccc(Nc4ccccc4)c4c(S(=O)(=O)O)cccc34)cc(S(=O)(=O)O)cc2c1,113%
4,COc1ccc(C(=O)c2cc(C)c(OC)c(C)c2)c(OC)c1O,41.1%
5,COc1cc(/C=C/C(=O)c2ccc(Nc3ncnc4ccccc34)cc2)cc(OC)c1,79.8%
6,CC(=O)N1c2ccccc2NC2=C(C(=O)N(C)C2(C)C)C1C (stereo not given),55.2%
7,COc1cc(-c2nc3occn3c2-c2ccnc(NCCNS(=O)(=O)c3ccc(Cl)cc3)n2)ccc1F,78.6%
8,CCCCCCC/C=C/[C@H]1O[C@]2(O)C(=O)C=C3C[C@@H](O[C@@H]4O[C@H](CO)[C@@H](O)C(O)[C@@H]4O)C[C@@H]3[C@H]2C=C1C (stereo not given in full),29.6%
9,OC(c1ccccc1)c1ccccn1 (stereo not given),116%
10,NS(=O)(=O)c1cccc(NC(=O)C(=O)C2C(=O)Nc3ccccc32)c1 (stereo not given),102%
11,COc1c(Cl)cc(Cl)c2ccc(C=C3C(=O)N(C)C(=O)N(C)C3=O)nc12,104%
12,BrC(Br)(Br)c1cnc2ccccc2n1,44.1%
13,Cc1ccc(C2CC(c3cccc(Nc4ccncc4)c3)=NN2c2ccc(Cl)cc2)cc1 (stereo not given),-83.2% (active)
14,CC(=O)N1N=C(c2cccc(Nc3ccncc3)c2)CC1c1ccc2c(c1)OCO2 (stereo not given),90.3%
15,CC1NC(=S)NC(=O)/C1=C/c1cc(=O)oc2c1ccc1ccccc12 (stereo not given),95.7%
16,Fc1ccc(C2CC(c3cccc(Nc4ccncc4)c3)=NN2c2ccc(Cl)cc2)cc1 (stereo not given),60.7%
17,CS(=O)(=O)c1ccc(-c2cc3c(oc2=O)-c2ccccc2OC3O)cc1 (stereo not given),94%
18,COc1ccc(-c2nc(N=Nc3c(O)[nH]c4ccccc34)nc(N3CCOCC3)c2C#N)cc1,59.5%
19,CC(O)/C=C/C=C/C(O)CC/C=C/C(=O)NCC(C)(C)O (stereo not given),106%
20,C/C(=C(/c1ccccc1)c1ccc(OCC(O)CNCCN2CCOCC2)cc1)c1ccccc1 (stereo not given),70.3%

row,SMILES,growth
1,CC(=O)[C@@H]1CC[C@]2(C(=O)n3ccnc3)CC[C@]3(C)[C@H](CC[C@@H]4[C@@]5(C)Cc6c([nH]c7ccccc67)C(C)(C)[C@@H]5CC[C@]43C)[C@@H]12,85.2%
2,O=C1CCCN1c1cccc2cccnc12,110%
3,C[C@@H]1CN(Cc2ccc(/C=C/c3n[nH]c4ccc5nc(-c6cn[nH]c6C(F)(F)F)c6c(c5c34)CCCC6)cc2)C[C@H](C)O1,29.9%
4,CCOC(=O)c1cnc2c(cnn2CC)c1NN=C(C)C,96.2%
5,COc1cc(C2NC(c3cc(OC)c(OC)c(OC)c3)C(C#N)(C#N)C2(C#N)C#N)cc(OC)c1OC (stereo not given),100%
6,O=C(N/N=C/c1ccncc1)c1ccccc1Nc1cccc(C(F)(F)F)c1,66%
7,CCOC(=O)C1CC(=O)c2cc(OC)c(OC)cc2C1 (stereo not given),96.8%
8,O=S(=O)(c1ccc(N/N=C\c2ccccc2)cc1)c1ccc(N/N=C/c2ccccc2)cc1,44.7%
9,O=C(N/N=C/c1cccc(O)c1)c1ccccc1Nc1cccc(C(F)(F)F)c1,58.9%
10,O=C1/C(=C/c2ccc(O)cc2)COc2ccc(-c3ccccc3)cc21,100%
11,COc1ccc(/C=C2\COc3ccc(-c4ccccc4)cc3C2=O)cc1O,80.5%
12,O=C(N/N=C/c1cccnc1)c1ccccc1Nc1cccc(C(F)(F)F)c1,70.3%
13,COc1ccc(-c2nc(N/N=C/c3cccc(O)c3)nc(N3CCOCC3)c2C#N)cc1,89.3%
14,CCCCCCCCN1C(=O)/C(=c2\sc3n(c2=O)C2C(NN=3)N(CC)C(=O)N2CC)c2ccccc21 (stereo not given),94.2%
15,COc1ccc(Cn2nc3c(c2-c2cc(OC)c(OC)c(OC)c2)-c2oncc2CC3)cc1,86.8%
16,C#CC(=O)Nc1cccc2c1cc(C)n2-c1nc2c(c(NCc3ccccc3)n1)CCCC2,-35.7% (active)
17,C[C@]12C[C@H]1CC[C@]1(C)[C@@H]2CC[C@@]23C[C@H](CC[C@H]21)[C@@](O)(CO)C3,110%
18,COc1cc(C(=O)/C=C/c2c(C)n([O-])c3ccc(Cl)cc3[n+]2=O)cc(OC)c1OC,70.7%
19,Cc1[nH]n(-c2cccc(Cl)c2)c(=O)c1/C=C1\C=Nc2ccc(Br)cc21,-89.9% (active)
20,Cc1ccc(S(=O)(=O)Nc2ccc(Cl)cc2)cc1,89.7%
